SARS 3CLpro inh – SARS-CoV 3CLpro protease inhibition | recombinant SARS-CoV 3CLpro, quenched FRET peptide cleavage | 290,000 compounds, 0.14% hits | P0C6X7 | inhibition, % at 6 µM | AID 1706; in the data active = inhibition above about 12%
BoNT-A LC inh2 – BoNT A light chain protease inhibition; multiplex microsphere protease substrate cleavage, flow cytometry; inhibition, % at 10 µM; 360,000 compounds, 0.17% hits; in the data active = inhibition above about 30%; inconclusive = no clear call, values can overlap the other calls; note: plate controls were buffer without enzyme for full effect and enzyme alone for no effect
Anthrax LF inh2 – inhibitors of Bacillus anthracis lethal factor protease; multiplex microsphere protease cleavage assay, LF; 360,000 compounds, 0.12% hits; AID 588501; inhibition, % at 10 µM; P15917; in the data active = inhibition above about 30%; inconclusive = no clear call, values can overlap the other calls; note: plate controls were buffer without enzyme for full effect and enzyme alone for no effect
CCHF vOTU inh-1 – blocks the CCHF virus ovarian tumor domain protease; CCHFV vOTU protease, Pep-AMC fluorescence; inhibition, % at 11.5 µM; 370,000 compounds, 0.55% hits; note: 0% = vehicle wells with enzyme and 100% = no enzyme wells
BoNT F protease – BoNT F light chain protease inhibition; AID 588497; 360,000 compounds, 0.22% hits; Multiplex microsphere protease cleavage assay, flow cytometry; inhibition, % at 10 µM; in the data active = inhibition above about 35%, passing the limit was not always enough; inconclusive = no clear call, values can overlap the other calls; note: plate controls were buffer without enzyme for full effect and enzyme alone for no effect
Bead autofluor – flagged as autofluorescent in microsphere protease counterscreen | compound autofluorescence counterscreen, microsphere flow cytometry; stronger effect = higher value | fluorescence intensity (test concentration not listed) | 360,000 compounds, 3.1% hits | AID 624483; in the data active = fluorescence intensity above about 16000; inconclusive = no clear call, values can overlap the other calls
CCHF vOTU inh-2 – confirmation of CCHF virus vOTU protease inhibitors | shares compounds with CCHF vOTU inh-1 | Recombinant CCHFV vOTU, Pep-AMC fluorescence | inhibition, % at 11.5 µM | 1,900 compounds, 17% hits | AID 686976
Numbers without * were called inactive; ? = inconclusive; . = no result given. Only some compounds are listed: those with a hit (about 3.9% of all), similar ones and a draw of the others. Cut-off read from the data, not from the text of the source, unless noted: active = inhibition above about 30%; inactive = the rest.

SMILES	SARS 3CLpro inh	BoNT-A LC inh2	Anthrax LF inh2	CCHF vOTU inh-1	BoNT F protease	Bead autofluor	CCHF vOTU inh-2
CSc1nnc(SCC#N)s1	-2.0	-2.2	-1.2	3.1	?	3954	.
CNC(=O)CCCCCNS(=O)(=O)c1ccc(C)cc1	-0.2	-1.1	4.3	31.0*	16.4	4915	-8.3
COCCSc1nnc(NC(=O)C2CC(=O)N(CCc3ccc(F)cc3)C2)s1 (stereo not drawn)	-6.4	-1.6	11.2	6.0	-11.9	3609	.
Cc1nnc(N/N=C/c2ccccc2O)n1N	2.0	-0.9	-9.1	97.0*	0.0	4450	-4.0
Cc1onc(-c2ccccc2Cl)c1C(=O)N1CCC(Cc2ccccc2)CC1	2.0	2.0	-1.1	31.6*	4.6	4603	-22.6
COc1ccc(OC)c(S(=O)(=O)Nc2ccc(O)c3ccccc23)c1	0.4	-0.2	-9.0	65.6*	-14.3	2450	-13.3
Cc1ccc(-c2cc(-c3ccc4c(c3)OCO4)c(C#N)c(N)n2)o1	1.1	1.2	3.7	-13.1	-6.1	9215	.
Cc1ccc(S(=O)(=O)N2[C@@H](c3ccc(C(C)(C)C)cc3)C(C(=O)O)=CC[C@H]2c2ccc(C(C)C)cc2)cc1	.	-0.3	-1.9	46.9*	-6.5	3077	14.6
Cc1ccc(CNC(=O)CSc2nc(=O)n3ccc(C)cc3n2)cc1	.	-0.4	-2.7	40.1*	-6.8	3415	5.2
COc1ccc(C(O)c2nc(-c3ccoc3)cs2)cc1 (stereo not drawn)	.	0.2	1.0	29.7*	9.4	3674	-20.4
NNC(=O)CN1C(=O)C2(OCCO2)c2ccccc21	.	-0.4	-1.9	-1.6	-7.1	4029	.
c1ccc2sc(N3CCCCC3)nc2c1	.	-1.0	-6.0	0.2	-3.3	3128	.
COc1ccc(-c2nnn(CCC(=O)O)n2)cc1	-0.3	0.4	2.1	7.5	7.8	11209	.
O=C1[C@H]2[C@H](ON3CCCC[C@H]23)C(=O)N1c1cccc(C(F)(F)F)c1	-1.2	-0.9	3.9	-18.2	0.9	4905	.
N#CCCN(C(=O)COC(=O)CCNS(=O)(=O)c1ccccc1)c1ccccc1	.	0.6	-5.8	58.5*	4.4	2844	3.2
CN(C)C(=O)c1c2c(nc3ccccc13)-c1ccccc1CC2	-2.7	-2.3	2.9	32.9*	-7.9	11092	-20.9
CC1CC(C)CN(S(=O)(=O)N2CCCC(C(=O)NC3CCCCC3C)C2)C1 (stereo not drawn)	-0.1	0.3	-0.3	6.0	-4.8	4158	.
Nc1nc(SCC(=O)NC2CCCC2)[nH]c(=O)c1NC(=O)c1cccs1	0.3	-1.1	0.8	9.7	4.3	3539	.
CC(C)NC(=O)N(C)C[C@@H]1OCCCC[C@@H](C)Oc2ccc(NC(=O)Nc3ccc(F)cc3)cc2C(=O)N([C@H](C)CO)C[C@@H]1C	.	1.5	0.0	32.2*	5.9	4449	-2.8
CCC1(c2ccccc2)SC(=O)NC1=O (stereo not drawn)	.	-0.6	-3.7	1.6	-1.4	2955	.
CCc1nnc(N/N=C/c2c(C)[nH]c3ccccc23)n1N	1.9	-0.6	2.2	112.4*	0.0	4918	-10.6
CCCCCCCCN1C(=O)[C@H](CC(=O)N2CCCCC2)C[C@@]2(C(=O)OC)CC(C)(C)CC=C12	.	.	.	33.4*	.	.	12.9
COc1ccccc1C(CCNCc1ccc(N(C)C)cc1)c1ccc(OC(C)C)cc1 (stereo not drawn)	1.5	-2.4	-20.0	32.8*	-43.3	4173	-12.5
O=C(Nc1cc(C(F)(F)F)ccc1F)C1Cc2c(-c3ccccc3Oc3ccccc3)ccnc2O1 (stereo not drawn)	.	-0.2	-2.3	36.1*	-5.5	3303	-1.7
Cc1cc(C)cc(N(CC(=O)Nc2ccc(C(F)(F)F)cc2)S(=O)(=O)c2c(C)[nH]c(=O)[nH]c2=O)c1	9.6	-0.7	0.8	33.3*	4.9	4484	-12.8
COC(=O)/C(=C/Nc1ccc(O)cc1)[N+](=O)[O-]	1.8	-0.5	-2.2	93.4*	-7.0	4125	-6.7
O=c1/c(=C/c2ccco2)sc2n1CN(c1ccccc1)CN=2	-4.5	-0.5	-1.3	15.0	-10.8	2362	.

Assay outcomes from PubChem BioAssay.
